The values below come from PubChem BioAssay (Tox21).

Structures are written as SMILES. Results filed as inconclusive are left out. Where a call stands in place of a potency, no number is given. The source made the active and inactive calls. The call rests on the fitted dose curve.

The assay deals with Beta-2 adrenergic receptor (Homo sapiens) (UniProt P07550). In words: Adrenergic beta2 receptor (ADRB2) small molecule agonists, cell-based qHTS assay (AID 1963593).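 Further: CHO cells stably overexpressing human ADRB2.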 The method, boiled down:
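CHO cells stably over-expressing ADRB2 were plated overnight at 37C, then dosed with compounds plus a stimulation mix containing 100uM IBMX and 25uM Ro-20-1724 for 0.5hr at room temperature. cAMP was measured by HTRF competition, 1hr.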

Beta-2 adrenergic receptor (Homo sapiens), sequence (P07550 whole entry, looked up): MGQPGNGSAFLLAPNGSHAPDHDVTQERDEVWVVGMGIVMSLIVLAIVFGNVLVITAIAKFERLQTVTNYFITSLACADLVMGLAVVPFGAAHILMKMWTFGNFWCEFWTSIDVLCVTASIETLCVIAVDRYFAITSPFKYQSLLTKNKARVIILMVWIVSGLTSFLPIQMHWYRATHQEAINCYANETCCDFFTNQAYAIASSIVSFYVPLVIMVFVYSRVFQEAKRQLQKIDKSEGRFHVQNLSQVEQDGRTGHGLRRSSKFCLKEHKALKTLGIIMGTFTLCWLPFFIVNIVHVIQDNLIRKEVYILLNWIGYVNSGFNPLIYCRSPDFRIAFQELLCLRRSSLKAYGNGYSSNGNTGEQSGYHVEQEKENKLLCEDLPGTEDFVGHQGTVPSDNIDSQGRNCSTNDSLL

For the compound `Clc1ccc(C(Cl)(Cl)Cl)cc1`, the Potency entry was “inactive”.
On to `O=C(O)c1ccccn1`, for which the Potency result was “inactive”.
As for `N#Cc1cc(Br)c(O)c(Br)c1`, the Potency result is “inactive”.
The result for `CC(C)(C)c1ccccc1O` reads “inactive”.
To `c1ccc(P(c2ccccc2)c2ccccc2)cc1` belongs “inactive”.
To `NC(=O)CCl` belongs “inactive”; to `OCCN(CCO)CCO`, “inactive”.
`Oc1ccc(Cl)cc1Cl`: the Potency result was “inactive”.
To `N#Cc1ccc(Cl)cc1` belongs “inactive”; to `CCNc1nc(Cl)nc(NC(C)(C)C#N)n1`, “inactive”.
To `CC(C)C#N` belongs “inactive”; to `CC(C)=C[C@@H]1[C@@H](C(=O)OCc2coc(Cc3ccccc3)c2)C1(C)C`, “inactive”.
To `C[C@H]1C(=O)O[C@@H]2CCN3CC=C(COC(=O)[C@](C)(O)[C@]1(C)O)[C@H]23` belongs “inactive”; to `O=C(O)c1cc(Oc2ccc(C(F)(F)F)cc2Cl)ccc1[N+](=O)[O-]`, “inactive”.
Turning to `Cc1cccc(N)c1N`, the Potency entry is “inactive”.
Turning to `O=C/C(Cl)=C(/Cl)C(=O)O`, the Potency result was “inactive”.
To `C=CCN=C=S` belongs “inactive”.
Regarding `CCCC[N+]1(C)CCCC1` (tested in a mixture with another compound), the Potency result is “inactive”.
For the compound `C=C(C)C#N`, the Potency entry is “inactive”.
The result for `Cc1ccc2ccccc2c1` reads “inactive”; that for `C=CC(=O)OC(C)(C)C`, “inactive”.
The result for `N#Cc1cc([N+](=O)[O-])ccc1N` reads “inactive”; that for `N#CCc1ccccc1`, “inactive”.
The result for `ClC(Cl)c1ccccc1` reads “inactive”; that for `BrCc1ccc(Br)cc1`, “inactive”.
Take `Cc1cc(Cl)ccc1N=CN(C)C`: the Potency entry is “inactive”.
Regarding `C[C@]12C=CC3=C4CCC(=O)C=C4CC[C@H]3[C@@H]1CC[C@@H]2O`, the Potency result was “inactive”.
The result for `OCC(Cl)CCl` (stereo not drawn) reads “inactive”.
The result for `CCNc1nc(NCC)nc(SC)n1` reads “inactive”; that for `O=P(O)(Oc1ccccc1)Oc1ccccc1`, “inactive”.
The result for `CC(C)OS(C)(=O)=O` reads “inactive”; that for `CC(C)NC(=O)N1CC(=O)N(c2cc(Cl)cc(Cl)c2)C1=O`, “inactive”; that for `CC[N+]1(CC)CCC(OC(=O)C(O)(c2ccccc2)c2ccccc2)C1` (stereo not drawn), “inactive”.
Regarding `CCOC(=O)c1ccccc1N`, the Potency result was “inactive”.
The result for `CCNc1nc(Cl)nc(NC(C)C)n1` reads “inactive”.
`CC(Br)C(=O)O` (stereo not drawn): the Potency result was “inactive”.
Regarding `Clc1ccc(Cl)cc1`, the Potency entry was “inactive”.
Consider `CNC(=O)Oc1ccccc1OC(C)C`, for which the Potency entry is “inactive”.
As for `CCC[N+]1(C)CCCCC1`, the Potency entry is “inactive”.
The result for `O=c1[nH]c(=O)[nH]c(=O)[nH]1` reads “inactive”; that for `O=C(NC(=O)c1ccccc1Cl)Nc1ccc(OC(F)(F)F)cc1`, “inactive”.
To `C[C@]12CCC(=O)C=C1CC[C@@H]1[C@@H]2CC[C@]2(C)C(=O)CC[C@@H]12` belongs “inactive”; to `COC(=O)c1sccc1S(=O)(=O)NC(=O)Nc1nc(C)nc(OC)n1`, “inactive”.
The result for `COP(=S)(OC)SCN1C(=O)c2ccccc2C1=O` reads “inactive”.
As for `O=C(Cc1ccccc1)c1ccccc1`, the Potency entry is “inactive”.
The result for `CC(Cl)C(=O)O` (stereo not drawn) reads “inactive”; that for `[CH3][Sn]([CH3])([Cl])[Cl]`, “inactive”; that for `CCOP(=S)(OCC)SCCSCC`, “inactive”.
The result for `CCCCCCCCCCCCCC[P+](CCCCCC)(CCCCCC)CCCCCC` reads “inactive”; that for `c1ccc2c(c1)sc1ccccc12`, “inactive”.
The result for `CCOP(=O)(CN(CCO)CCO)OCC` reads “inactive”; that for `CCCC[n+]1cccc(C)c1`, “inactive”; that for `CCCCN(CC)C(=O)SCCC`, “inactive”.
Turning to `O=C(Nc1ccc(Br)cc1)c1cc(Br)cc(Br)c1O`, the Potency entry was “inactive”.
The result for `Nc1ccccc1C(=O)OCCc1ccccc1` reads “inactive”; that for `CCCCCCCCCl`, “inactive”.
The result for `Oc1ccc(Cl)cc1Cc1ccccc1` reads “inactive”; that for `Clc1cccc(Cl)c1`, “inactive”; that for `CCC(C)c1ccc(O)cc1` (stereo not drawn), “inactive”.
The result for `CCCC1CCCCN1` (stereo not drawn) reads “inactive”; that for `Nc1ccncc1`, “inactive”; that for `CC(C)(C#N)N=NC(C)(C)C#N`, “inactive”.
Turning to `CCCCCCCCCCCCCCn1cc[n+](C)c1`, the Potency entry was “inactive”.
